Test results: PMC7862700, “An all-to-all approach to the identification of sequence-specific readers for epigenetic DNA modifications on cytosine”

Tests used:
Assay in all cases: DAPPL (digital affinity profiling via proximity ligation, sequencing); 10 mM Tris-HCl pH 7.5, 50 mM NaCl, 1 mM DTT, 4% glycerol, room temperature, 30 min; GST-TFs on glutathione beads, 16-mer random dsDNA library, 0.1% formaldehyde crosslink after washing; high values mean tight binding
[1] = target: T1, FEV (Homo sapiens, UniProt Q99581 1-238); details: protein: recombinant; tags: N-terminal GST; dsDNA, one strand shown
T1 sequence: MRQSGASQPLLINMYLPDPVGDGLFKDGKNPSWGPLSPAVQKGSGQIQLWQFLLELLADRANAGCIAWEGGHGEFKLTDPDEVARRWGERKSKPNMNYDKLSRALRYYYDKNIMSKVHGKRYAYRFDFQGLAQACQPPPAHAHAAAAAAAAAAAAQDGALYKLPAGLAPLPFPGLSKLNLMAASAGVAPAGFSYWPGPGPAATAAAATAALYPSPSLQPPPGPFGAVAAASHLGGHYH
How it was run: (§1)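 Binding signal is defined as a hexamer's read frequency for one factor over its frequency for the tag-only sample. To obtain reads, GST-fused human transcription factors were expressed in yeast, captured on glutathione beads, barcoded with DNA and pooled with that sample. Pools met 200 nmole of a 16-mer random double-stranded DNA library in Tris/NaCl/DTT/glycerol buffer for 30 min at room temperature before washing, 0.1% formaldehyde crosslinking, proximity ligation (BsaI/T4 ligase, 1 h, 37 °C), PCR and Illumina NextSeq500 sequencing.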

[2] = target: ETV5 (Homo sapiens, UniProt P41161 1-510); details: protein: recombinant; tags: N-terminal GST; dsDNA, one strand shown
Sequence of ETV5 (P41161 whole entry): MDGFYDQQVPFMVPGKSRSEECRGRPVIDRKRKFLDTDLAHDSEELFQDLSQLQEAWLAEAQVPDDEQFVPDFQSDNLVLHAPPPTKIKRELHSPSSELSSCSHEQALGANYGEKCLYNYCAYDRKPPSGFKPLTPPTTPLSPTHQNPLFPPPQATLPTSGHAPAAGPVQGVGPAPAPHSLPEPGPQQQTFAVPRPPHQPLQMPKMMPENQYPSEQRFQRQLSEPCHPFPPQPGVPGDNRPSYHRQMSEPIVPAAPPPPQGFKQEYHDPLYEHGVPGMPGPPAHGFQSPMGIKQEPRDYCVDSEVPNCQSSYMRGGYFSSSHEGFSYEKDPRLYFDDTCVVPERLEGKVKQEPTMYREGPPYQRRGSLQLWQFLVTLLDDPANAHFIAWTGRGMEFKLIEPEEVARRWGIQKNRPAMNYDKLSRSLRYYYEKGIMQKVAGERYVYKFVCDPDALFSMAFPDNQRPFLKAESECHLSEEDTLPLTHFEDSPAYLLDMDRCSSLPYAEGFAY
How it was run: as §1

[3] = target: HSF1 (Homo sapiens, UniProt Q00613 1-529); details: protein: recombinant; tags: N-terminal GST; chain copies: 3; dsDNA, one strand shown
Sequence of HSF1 (Q00613 whole entry): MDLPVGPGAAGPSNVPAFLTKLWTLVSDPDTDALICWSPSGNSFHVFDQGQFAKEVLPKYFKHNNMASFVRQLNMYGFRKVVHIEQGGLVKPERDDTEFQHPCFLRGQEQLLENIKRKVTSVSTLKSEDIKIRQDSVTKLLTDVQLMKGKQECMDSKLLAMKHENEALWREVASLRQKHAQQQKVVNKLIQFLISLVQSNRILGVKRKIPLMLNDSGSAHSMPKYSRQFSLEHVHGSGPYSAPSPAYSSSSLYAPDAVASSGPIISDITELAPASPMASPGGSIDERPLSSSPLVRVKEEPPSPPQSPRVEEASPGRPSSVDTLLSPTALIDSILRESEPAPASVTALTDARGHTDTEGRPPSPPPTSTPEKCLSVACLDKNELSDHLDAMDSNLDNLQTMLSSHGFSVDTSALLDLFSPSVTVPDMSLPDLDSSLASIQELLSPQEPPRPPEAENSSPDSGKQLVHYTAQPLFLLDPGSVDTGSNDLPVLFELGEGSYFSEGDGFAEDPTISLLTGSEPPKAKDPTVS
How it was run: as §1

[4] = target: T2, SPIC (Homo sapiens, UniProt Q8N5J4 1-248); details: protein: recombinant; tags: N-terminal GST; dsDNA, one strand shown
T2 sequence: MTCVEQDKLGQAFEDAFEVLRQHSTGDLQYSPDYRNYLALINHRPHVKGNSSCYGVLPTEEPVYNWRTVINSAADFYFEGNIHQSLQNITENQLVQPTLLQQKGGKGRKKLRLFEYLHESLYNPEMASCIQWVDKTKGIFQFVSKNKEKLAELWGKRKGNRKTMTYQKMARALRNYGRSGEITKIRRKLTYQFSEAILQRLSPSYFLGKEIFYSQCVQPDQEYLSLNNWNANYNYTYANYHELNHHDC
How it was run: as §1

[5] = target: ELF4 (Homo sapiens, UniProt Q99607 1-663); details: protein: recombinant; tags: N-terminal GST; dsDNA, one strand shown
Sequence of ELF4 (Q99607 whole entry): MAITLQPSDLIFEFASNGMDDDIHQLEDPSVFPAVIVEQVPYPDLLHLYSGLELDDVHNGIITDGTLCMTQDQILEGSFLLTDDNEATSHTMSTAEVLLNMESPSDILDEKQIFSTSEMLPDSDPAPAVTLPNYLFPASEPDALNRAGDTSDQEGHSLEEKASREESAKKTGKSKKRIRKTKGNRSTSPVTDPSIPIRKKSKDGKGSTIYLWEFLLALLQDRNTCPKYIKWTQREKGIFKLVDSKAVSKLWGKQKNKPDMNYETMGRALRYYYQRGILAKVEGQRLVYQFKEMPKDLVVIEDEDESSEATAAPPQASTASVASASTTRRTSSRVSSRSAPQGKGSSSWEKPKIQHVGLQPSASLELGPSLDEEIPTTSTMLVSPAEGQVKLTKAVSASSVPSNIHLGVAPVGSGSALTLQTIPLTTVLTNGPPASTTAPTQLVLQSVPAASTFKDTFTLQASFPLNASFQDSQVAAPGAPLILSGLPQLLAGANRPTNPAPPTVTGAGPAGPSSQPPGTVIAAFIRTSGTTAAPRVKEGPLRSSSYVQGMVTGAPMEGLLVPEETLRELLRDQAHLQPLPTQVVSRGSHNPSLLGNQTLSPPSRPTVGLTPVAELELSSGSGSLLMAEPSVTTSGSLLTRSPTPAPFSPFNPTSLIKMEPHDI
How it was run: as §1

[6] = target: T3, ELK4 (Homo sapiens, UniProt P28324-2 1-405); details: protein: recombinant; tags: N-terminal GST; dsDNA, one strand shown
T3 sequence: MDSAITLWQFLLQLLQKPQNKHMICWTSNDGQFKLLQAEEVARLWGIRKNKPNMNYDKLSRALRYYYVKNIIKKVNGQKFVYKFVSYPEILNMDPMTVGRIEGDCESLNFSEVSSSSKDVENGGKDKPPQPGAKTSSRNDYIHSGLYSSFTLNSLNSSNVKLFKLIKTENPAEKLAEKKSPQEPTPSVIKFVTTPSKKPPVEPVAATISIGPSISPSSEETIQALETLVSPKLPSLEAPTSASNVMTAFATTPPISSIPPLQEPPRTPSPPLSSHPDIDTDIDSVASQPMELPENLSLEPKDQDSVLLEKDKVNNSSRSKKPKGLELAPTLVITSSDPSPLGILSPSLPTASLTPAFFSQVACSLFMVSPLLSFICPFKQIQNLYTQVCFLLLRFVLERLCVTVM
How it was run: as §1

[7] = target: T4, ETV2 (Homo sapiens, UniProt O00321 1-342); details: protein: recombinant; tags: N-terminal GST; dsDNA, one strand shown
T4 sequence: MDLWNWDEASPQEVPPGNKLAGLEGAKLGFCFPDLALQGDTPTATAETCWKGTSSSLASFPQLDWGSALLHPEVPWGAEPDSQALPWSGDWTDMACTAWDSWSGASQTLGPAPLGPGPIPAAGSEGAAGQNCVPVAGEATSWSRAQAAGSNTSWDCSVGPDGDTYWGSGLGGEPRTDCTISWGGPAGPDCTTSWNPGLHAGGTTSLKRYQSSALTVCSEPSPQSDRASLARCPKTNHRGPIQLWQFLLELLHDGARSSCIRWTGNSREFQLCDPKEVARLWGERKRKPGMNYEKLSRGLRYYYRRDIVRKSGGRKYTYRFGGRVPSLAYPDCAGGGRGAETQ
How it was run: as §1

[8] = target: T5, ELF3 (Homo sapiens, UniProt P78545 1-371); details: protein: recombinant; tags: N-terminal GST; dsDNA, one strand shown
T5 sequence: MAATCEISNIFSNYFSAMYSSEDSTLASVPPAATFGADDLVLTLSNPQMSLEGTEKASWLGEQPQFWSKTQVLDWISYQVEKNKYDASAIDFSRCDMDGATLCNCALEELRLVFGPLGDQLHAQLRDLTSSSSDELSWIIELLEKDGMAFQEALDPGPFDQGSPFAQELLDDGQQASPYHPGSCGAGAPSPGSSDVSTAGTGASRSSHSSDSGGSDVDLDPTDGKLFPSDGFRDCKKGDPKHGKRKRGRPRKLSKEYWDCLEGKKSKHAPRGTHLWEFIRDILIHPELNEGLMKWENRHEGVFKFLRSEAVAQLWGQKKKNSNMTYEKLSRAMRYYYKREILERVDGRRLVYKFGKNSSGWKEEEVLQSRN
How it was run: as §1

[9] = target: CRX (Homo sapiens, UniProt O43186 1-299); details: protein: recombinant; tags: N-terminal GST; dsDNA, one strand shown
Sequence of CRX (O43186 whole entry): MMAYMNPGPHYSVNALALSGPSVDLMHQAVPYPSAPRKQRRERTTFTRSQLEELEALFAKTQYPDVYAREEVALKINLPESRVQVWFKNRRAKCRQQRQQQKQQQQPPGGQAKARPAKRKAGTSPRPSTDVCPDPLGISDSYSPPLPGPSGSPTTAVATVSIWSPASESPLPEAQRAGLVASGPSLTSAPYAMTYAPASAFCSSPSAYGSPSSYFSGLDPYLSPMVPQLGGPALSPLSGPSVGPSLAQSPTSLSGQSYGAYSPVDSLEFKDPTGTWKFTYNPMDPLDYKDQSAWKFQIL
How it was run: as §1

[10] = target: ETV1 (Homo sapiens, UniProt P50549 1-477); details: protein: recombinant; tags: N-terminal GST; dsDNA, one strand shown
Sequence of ETV1 (P50549 whole entry): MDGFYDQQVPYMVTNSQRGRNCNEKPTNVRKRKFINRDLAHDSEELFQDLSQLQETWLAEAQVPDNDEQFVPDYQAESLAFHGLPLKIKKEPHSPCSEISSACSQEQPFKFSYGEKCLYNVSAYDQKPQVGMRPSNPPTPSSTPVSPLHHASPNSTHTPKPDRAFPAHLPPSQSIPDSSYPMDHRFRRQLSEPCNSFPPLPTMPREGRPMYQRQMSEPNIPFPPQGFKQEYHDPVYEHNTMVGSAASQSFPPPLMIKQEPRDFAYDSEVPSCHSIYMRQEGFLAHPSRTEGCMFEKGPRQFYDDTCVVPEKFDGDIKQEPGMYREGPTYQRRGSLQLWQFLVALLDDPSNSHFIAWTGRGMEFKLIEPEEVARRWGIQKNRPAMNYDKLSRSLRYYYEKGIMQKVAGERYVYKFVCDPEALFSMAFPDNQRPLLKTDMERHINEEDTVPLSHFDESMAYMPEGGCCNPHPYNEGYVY
How it was run: as §1

[11] = target: T6, ERF (Homo sapiens, UniProt P50548 1-548); details: protein: recombinant; tags: N-terminal GST; dsDNA, one strand shown
T6 sequence: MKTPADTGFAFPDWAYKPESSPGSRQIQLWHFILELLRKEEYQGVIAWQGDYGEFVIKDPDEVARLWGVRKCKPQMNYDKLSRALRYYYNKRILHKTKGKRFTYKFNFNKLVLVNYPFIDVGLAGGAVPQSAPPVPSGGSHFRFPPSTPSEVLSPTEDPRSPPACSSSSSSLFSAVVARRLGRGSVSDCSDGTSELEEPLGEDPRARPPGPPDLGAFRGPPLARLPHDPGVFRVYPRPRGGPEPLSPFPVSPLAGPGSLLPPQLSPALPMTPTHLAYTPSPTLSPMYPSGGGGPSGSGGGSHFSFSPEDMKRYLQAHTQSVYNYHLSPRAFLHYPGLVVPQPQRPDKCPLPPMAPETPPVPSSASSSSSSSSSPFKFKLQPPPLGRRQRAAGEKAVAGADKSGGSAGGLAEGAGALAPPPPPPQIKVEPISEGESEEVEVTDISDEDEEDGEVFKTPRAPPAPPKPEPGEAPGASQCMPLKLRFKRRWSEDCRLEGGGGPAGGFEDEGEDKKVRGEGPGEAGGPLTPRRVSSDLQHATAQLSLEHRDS
How it was run: as §1

[12] = target: T7, ETV3L (Homo sapiens, UniProt Q6ZN32 1-361); details: protein: recombinant; tags: N-terminal GST; dsDNA, one strand shown
T7 sequence: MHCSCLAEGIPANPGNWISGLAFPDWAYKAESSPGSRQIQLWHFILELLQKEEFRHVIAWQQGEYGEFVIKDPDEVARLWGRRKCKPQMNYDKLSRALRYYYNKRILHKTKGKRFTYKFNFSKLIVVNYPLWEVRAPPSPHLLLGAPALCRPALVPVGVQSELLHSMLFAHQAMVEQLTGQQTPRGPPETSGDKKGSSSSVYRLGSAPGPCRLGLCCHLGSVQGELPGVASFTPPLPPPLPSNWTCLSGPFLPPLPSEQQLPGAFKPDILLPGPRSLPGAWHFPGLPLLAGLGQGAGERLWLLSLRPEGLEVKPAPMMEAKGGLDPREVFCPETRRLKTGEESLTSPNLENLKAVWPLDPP
How it was run: as §1

[13] = target: T8, ETS2 (Homo sapiens, UniProt P15036 1-469); details: protein: recombinant; tags: N-terminal GST; dsDNA, one strand shown
T8 sequence: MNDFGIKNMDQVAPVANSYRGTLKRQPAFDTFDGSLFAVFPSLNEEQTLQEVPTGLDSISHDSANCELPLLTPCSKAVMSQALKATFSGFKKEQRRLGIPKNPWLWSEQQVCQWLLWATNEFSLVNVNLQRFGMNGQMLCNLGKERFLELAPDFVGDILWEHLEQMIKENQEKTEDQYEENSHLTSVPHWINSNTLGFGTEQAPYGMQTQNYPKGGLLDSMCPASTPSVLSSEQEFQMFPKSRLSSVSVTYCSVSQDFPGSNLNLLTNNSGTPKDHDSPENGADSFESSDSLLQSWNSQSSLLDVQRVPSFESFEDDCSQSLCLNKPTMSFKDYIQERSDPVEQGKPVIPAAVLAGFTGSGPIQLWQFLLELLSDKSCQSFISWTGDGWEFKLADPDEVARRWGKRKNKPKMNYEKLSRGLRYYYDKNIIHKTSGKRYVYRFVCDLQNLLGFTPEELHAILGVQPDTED
How it was run: as §1

[14] = target: T9, SPDEF (Homo sapiens, UniProt O95238 1-335); details: protein: recombinant; tags: N-terminal GST; dsDNA, one strand shown
T9 sequence: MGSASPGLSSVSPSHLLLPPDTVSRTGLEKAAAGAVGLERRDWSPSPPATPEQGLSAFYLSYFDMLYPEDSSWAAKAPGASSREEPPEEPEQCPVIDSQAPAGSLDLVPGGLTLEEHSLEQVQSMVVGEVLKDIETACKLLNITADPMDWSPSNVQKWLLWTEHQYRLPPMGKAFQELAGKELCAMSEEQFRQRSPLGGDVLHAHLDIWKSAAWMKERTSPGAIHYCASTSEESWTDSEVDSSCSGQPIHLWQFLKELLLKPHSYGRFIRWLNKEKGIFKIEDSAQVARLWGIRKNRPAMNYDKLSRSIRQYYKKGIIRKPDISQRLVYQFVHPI
How it was run: as §1

[15] = target: T10, ETV7 (Homo sapiens, UniProt Q9Y603 1-341); details: protein: recombinant; tags: N-terminal GST; dsDNA, one strand shown
T10 sequence: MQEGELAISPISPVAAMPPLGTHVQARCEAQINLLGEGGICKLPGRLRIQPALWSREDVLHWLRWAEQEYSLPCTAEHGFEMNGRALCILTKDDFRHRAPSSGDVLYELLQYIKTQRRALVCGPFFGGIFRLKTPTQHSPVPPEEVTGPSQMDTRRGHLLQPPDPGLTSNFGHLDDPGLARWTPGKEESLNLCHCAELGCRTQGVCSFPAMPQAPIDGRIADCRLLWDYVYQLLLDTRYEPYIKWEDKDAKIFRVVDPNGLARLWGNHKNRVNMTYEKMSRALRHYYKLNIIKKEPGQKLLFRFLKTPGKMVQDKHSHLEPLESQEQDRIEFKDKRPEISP
How it was run: as §1

[16] = target: T11, ELF5 (Homo sapiens, UniProt Q9UKW6-2 1-255); details: protein: recombinant; tags: N-terminal GST; dsDNA, one strand shown
T11 sequence: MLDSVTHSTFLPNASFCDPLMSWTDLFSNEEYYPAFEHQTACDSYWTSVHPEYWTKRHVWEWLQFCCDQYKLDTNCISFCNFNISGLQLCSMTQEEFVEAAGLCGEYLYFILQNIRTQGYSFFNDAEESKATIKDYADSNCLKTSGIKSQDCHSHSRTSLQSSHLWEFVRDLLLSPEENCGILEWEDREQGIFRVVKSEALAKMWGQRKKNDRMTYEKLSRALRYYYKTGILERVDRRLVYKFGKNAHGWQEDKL
How it was run: as §1

[17] = target: T12, ETV3 (Homo sapiens, UniProt P41162-2 1-143); details: protein: recombinant; tags: N-terminal GST; dsDNA, one strand shown
T12 sequence: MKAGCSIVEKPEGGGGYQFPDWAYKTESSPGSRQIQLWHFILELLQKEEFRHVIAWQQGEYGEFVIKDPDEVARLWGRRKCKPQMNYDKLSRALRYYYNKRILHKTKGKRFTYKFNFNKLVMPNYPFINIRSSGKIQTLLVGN
How it was run: as §1

[18] = target: ETV6 (Homo sapiens, UniProt P41212 1-452); details: protein: recombinant; tags: N-terminal GST; dsDNA, one strand shown
Sequence of ETV6 (P41212 whole entry): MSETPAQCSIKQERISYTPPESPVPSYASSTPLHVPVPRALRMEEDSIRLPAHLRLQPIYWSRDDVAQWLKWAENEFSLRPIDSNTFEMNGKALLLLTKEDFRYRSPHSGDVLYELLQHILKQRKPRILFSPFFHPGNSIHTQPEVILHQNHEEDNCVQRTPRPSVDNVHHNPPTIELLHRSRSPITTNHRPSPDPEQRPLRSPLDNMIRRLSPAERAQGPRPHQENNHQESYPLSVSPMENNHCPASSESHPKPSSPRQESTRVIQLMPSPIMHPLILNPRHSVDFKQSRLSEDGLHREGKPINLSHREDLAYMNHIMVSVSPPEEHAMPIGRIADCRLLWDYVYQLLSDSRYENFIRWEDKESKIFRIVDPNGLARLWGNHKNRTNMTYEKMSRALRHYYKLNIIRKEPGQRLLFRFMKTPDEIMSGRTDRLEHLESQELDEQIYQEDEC
How it was run: as §1

## AATAGC
[1]
  binding signal: 1.18 fold enrichment (6-mer frequency, TF over GST control)
[2]
  binding signal: 1.19 fold enrichment (6-mer frequency, TF over GST control)
[3]
  binding signal: 1.07 fold enrichment (6-mer frequency, TF over GST control)
[4]
  binding signal: 1.01 fold enrichment (6-mer frequency, TF over GST control)
[5]
  binding signal: 1.15 fold enrichment (6-mer frequency, TF over GST control)
[6]
  binding signal: 1.19 fold enrichment (6-mer frequency, TF over GST control)
[7]
  binding signal: 1.17 fold enrichment (6-mer frequency, TF over GST control)
[8]
  binding signal: 1.23 fold enrichment (6-mer frequency, TF over GST control)
[9]
  binding signal: 1.15 fold enrichment (6-mer frequency, TF over GST control)
[10]
  binding signal: 1.13 fold enrichment (6-mer frequency, TF over GST control)
[11]
  binding signal: 1.25 fold enrichment (6-mer frequency, TF over GST control)
[12]
  binding signal: 1.03 fold enrichment (6-mer frequency, TF over GST control)
[13]
  binding signal: 1.15 fold enrichment (6-mer frequency, TF over GST control)
[14]
  binding signal: 1.1 fold enrichment (6-mer frequency, TF over GST control)
[15]
  binding signal: 1.19 fold enrichment (6-mer frequency, TF over GST control)
[16]
  binding signal: 1.16 fold enrichment (6-mer frequency, TF over GST control)
[17]
  binding signal: 1.23 fold enrichment (6-mer frequency, TF over GST control)
[18]
  binding signal: 1.1 fold enrichment (6-mer frequency, TF over GST control)
